From PubChem BioAssay
Most compounds without a hit are left out; they make up all but 2.5% or so of the library.
TROY NFkB inh – blocks TROY-dependent signaling in reporter cells; inhibition, % at 10 µM; Q293 LMP1-TROYcd NF-kB luciferase reporter, 4 h; 360,000 tested, 0.98% active;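 active means compounds whose plate-normalised and pattern-corrected inhibition of the luciferase reporter signal at the single screening dose is 50% or more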
LMP1 NFkB inh – inhibitors of Epstein-Barr LMP1-induced NF-kappaB reporter; LMP1-induced NF-kappaB luciferase reporter cells, luminescence; inhibition, % at 12.5 µM; 350,000 tested, 0.69% active; in the data active means inhibition above about 41%; inconclusive means no clear call, values can overlap the other calls;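 further: 0% = neutral control wells and 100% = reference inhibitor control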
EWS-Fli block – blocks EWS/Fli oncoprotein-driven transcription; 350,000 tested, 0.67% active; A673 NR0B1-luciferase reporter, viability-normalised; inhibition, % at 12.6 µM;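 active means mean inhibition of at least 50% after viability correction, with every replicate also passing that limit; inconclusive means mean reaches 50% but only one of two replicates passes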;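 further: firefly luciferase signal divided by Alamar Blue viability fluorescence both relative to DMSO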
LGR2 inh – inhibitors of bursicon-induced Drosophila LGR2 receptor cAMP signaling | HEK293 LGR2, CRE-luciferase, bursicon-stimulated, 4 h | inhibition, % at 9.99 µM | 380,000 tested, 0.35% active | AID 720647;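 active means drop in luminescence signal, shown as inhibition above about 50% in the replicate tests, limit read from the data, passing the limit was not always enough; inconclusive means probably only some replicates passing the limit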;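 further: agonist challenge used bursicon conditioned medium at about half maximal strength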
TWEAK Fn14 block – blocks TWEAK-Fn14 interaction in a reporter cell assay. inhibition, % at 10 µM. TWEAK-stimulated Fn14 reporter cells, luciferase luminescence, 8 h. 360,000 tested, 2% active. AID 1159606; in the data active means inhibition above about 50%
An asterisk follows results filed as active; ? = inconclusive; / = no result shown.

SMILES	TROY NFkB inh	LMP1 NFkB inh	EWS-Fli block	LGR2 inh	TWEAK Fn14 block
O=C(C[C@@H]1CC[C@@H]2[C@H](COC[C@H](O)CN2C(=O)c2cccnc2)O1)NCc1ccc(Cl)cc1	/	/	5.9	-11.5	/
CC(C)(C)NC(=O)CN(Cc1ccccc1)S(=O)(=O)c1ccccc1	3.5	-0.4	2.3	34.1	53.9*
Cc1ccc(C(=O)OC2OC(=O)C(Cl)=C2N2CCOCC2)cc1 (configuration not stated)	21.2	4.8	/	22.6	58.0*
N#CC1=C(N)NC(=S)C(C(N)=O)C1c1ccc(Cl)cc1Cl (configuration not stated)	-2.4	3.3	-8.3	69.2*	32.6
COc1cc(/C=C2\SC(=O)N(CC(=O)Nc3cccc(C)c3)C2=O)ccc1OC(C)C(=O)O (configuration not stated)	5.2	-7.0	5.5	-5.9	-2.0
S=c1[nH]nc(C2CCCCC2)n1/N=C/c1ccncc1	13.7	48.1*	-13.7	20.6	82.4*
Oc1c(C=Nc2ccccc2)sc2ccccc12	36.6	-48.4	-86.9	?	67.5*
O=C(Nc1ccc(Cl)cc1)c1ccc2c(=O)n3c(nc2c1)CCCCC3	-2.9	-23.3	-62.0	-46.0	7.9
Cc1ccc(S(=O)(=O)Nc2nnc(CC(C)(C)C)s2)cc1	-21.9	0.8	11.6	-7.8	108.5*
Cn1cc(C(=O)c2ccc(Cl)cc2Cl)cc1C(=O)N/N=C(\N)COc1ccc(Cl)cc1Cl	19.4	24.7	/	/	57.4*
O=C(C[C@@H]1CC[C@@H]2[C@H](COC[C@H](O)CN2S(=O)(=O)c2cccc(Cl)c2)O1)N1CCCCC1	/	/	-7.6	-11.4	/
C/C=C/c1cnc2c(c1)C(=O)N([C@@H](C)CO)C[C@H](C)[C@@H](CN(C)C(=O)Nc1ccc(F)cc1)O2	/	/	7.5	-0.4	/
c1ccc(Cn2ncc3c(N4CCN(c5ccccc5)CC4)ncnc32)cc1	72.2*	/	19.3	66.1*	64.0*
Cc1noc(C)c1NC(=O)N(C)C[C@H]1Oc2ccc(NC(=O)CCN3CCOCC3)cc2CC(=O)N([C@@H](C)CO)C[C@H]1C	/	/	-2.3	6.7	/
COc1ccc(N=Cc2ccc[nH]2)cc1	63.2*	-31.6	/	/	86.6*
O=S(=O)(Nc1ccc(Br)cc1)c1cccc2nonc12	-24.1	-3.5	/	9.1	23.6
Cc1ccc(C(=O)Nc2ccc3c(c2)OCCO3)c(Cl)c1	42.9	46.6*	63.3*	82.4*	89.5*
CC(C)CC#Cc1cnc2c(c1)C(=O)N([C@@H](C)CO)C[C@@H](C)[C@H](CN(C)Cc1cncnc1)O2	/	/	8.1	-2.6	/
COc1ccc(C(=O)Sc2ccc(Cl)cc2)cc1OC	5.3	-5.6	/	/	57.4*
CCC1(O)C(=O)OCc2c1cc1n(c2=O)Cc2cc3cc(O)ccc3nc2-1 (configuration not stated)	76.4*	86.3*	55.7*	94.9*	70.4*
COc1cc(N=c2c([N+](=O)[O-])nn(-c3ccc4c(c3)OCCO4)n2O)cc(OC)c1	53.5*	5.9	/	-2.8	41.0
CCOc1ccc(N2CC(C(=O)Nc3ccc4c(c3)OCO4)CC2=O)cc1 (configuration not stated)	-12.8	0.7	3.4	-0.2	17.3
O=c1[nH]c(-c2ccccc2F)nc2c1sc(=S)n2Cc1ccccc1	58.1*	11.2	13.0	-10.0	60.8*
CCC(=O)N(C)C[C@@H]1Oc2cc(C#CC(C)C)ccc2S(=O)(=O)N([C@@H](C)CO)C[C@@H]1C	/	/	-6.4	-6.0	/
Cc1ccccc1N(Cc1cc(=O)[nH]c2ccccc12)C(=O)CCl	-4.6	7.8	23.1	36.6	69.7*
SMILES	TROY NFkB inh	LMP1 NFkB inh	EWS-Fli block	LGR2 inh	TWEAK Fn14 block
COc1ccc(-c2nnc(SCC(=O)c3ccc(C)o3)o2)cc1	-6.1	-10.9	-10.2	-20.9	0.7
O=C(O)CSCC(=O)Nc1ccc(Cl)cc1C(F)(F)F	2.9	3.3	-10.4	-7.6	-49.1
COc1cc(C(=O)Oc2cccc(Nc3ncnc4ccccc34)c2)cc(OC)c1OC	78.5*	34.3	-21.0	85.4*	99.3*
COc1ccc(/C=N/Nc2nc(-c3cccc(S(=O)(=O)N4CCCC4)c3)cs2)cc1OC	17.0	15.0	/	-3.5	12.9
Cc1ccc(S(=O)(=O)Nc2ccc3c(c2)C(=O)N([C@@H](C)CO)C[C@@H](C)[C@H](CN(C)C(=O)c2ccncc2)OCCCC[C@@H](C)O3)cc1	/	/	2.9	-6.6	/
Cc1ccc(-c2ccc(S(=O)(=O)NCC3CCCO3)cc2)cc1 (configuration not stated)	24.2	2.4	-2.0	15.7	34.0
CN(Cc1cn(C)nc1-c1ccc(Oc2ccccc2)cc1)Cc1cnc2ccccn12	44.1	8.7	25.6	3.9	77.1*
C[C@H]1CN([C@@H](C)CO)C(=O)c2cc(C#CCc3ccccc3)cnc2O[C@@H]1CN(C)CC1CCCC1	/	/	2.7	-6.7	/
Nc1cc(=O)[nH]c(SCCSc2ccccc2F)n1	-37.0	3.3	-2.4	-1.7	-9.6
Cn1cccc1C(=O)NCCc1ccccc1	-9.9	8.0	5.4	16.3	56.0*
CC(=O)N[C@H]1C(O)O[C@H](CO)[C@@H](O)[C@@H]1O (some centres not stated)	5.8	-3.2	3.5	-4.9	-7.0
Cc1cccc(-c2cc(C(=O)Nc3ccc4c(c3)OCCO4)c3ccccc3n2)c1	12.8	-7.7	/	-18.8	55.1*
C[C@H]1CCCCO[C@H](CN(C)Cc2ccc(C(=O)O)cc2)[C@@H](C)CN([C@@H](C)CO)C(=O)c2cc(NC(=O)Nc3ccccc3)ccc2O1	/	/	-9.0	16.8	/
COc1ccc(-c2csc(NC(=O)C3=NN(c4ccccc4)C(=O)CC3)n2)cc1	36.3	7.8	-12.7	11.1	87.6*
CC(C)(C)NC(=O)COC(=O)C1c2ccccc2Oc2ccccc21	-7.0	-3.4	-10.4	-3.0	5.4
C[C@@H]1CN([C@@H](C)CO)C(=O)c2cccc(NC(=O)c3nc4ccccc4s3)c2O[C@H]1CN(C)Cc1ccc(C(=O)Nc2ccccc2N)cc1	/	/	14.3	0.9	/
COc1cccc(/C=C2\SC(=S)N(CCC(=O)NCCc3ccc(O)cc3)C2=O)c1	5.2	41.4*	/	3.7	-5.3
COc1ccc(CN(C)C[C@@H]2Oc3ccc(NC(=O)c4ccncc4)cc3CC(=O)N([C@@H](C)CO)C[C@@H]2C)cc1	/	/	/	1.4	/
O=C(NCCC1=CCCCC1)c1ccc([N+](=O)[O-])cc1	-24.6	-14.3	/	-10.1	18.1
CC(NC(=O)/C=C/c1cnc2ccccc2n1)C12CC3CC(CC(C3)C1)C2 (configuration not stated)	75.0*	-6.5	8.1	14.7	76.8*
O=C1C(Cl)=C(Nc2ccc(O)cc2)C(=O)c2ccccc21	64.2*	61.4*	57.3*	37.2	8.7
O=C(CN1C(=O)C2C3C=CC(C3)C2C1=O)NCCC1=CCCCC1 (configuration not stated)	-22.6	76.2*	/	-24.0	-2.2
O=C(NC1CCCCC1)c1n[nH]c2c1CCCCC2	83.3*	53.7*	78.6*	91.1*	99.1*
Cc1ccc2nc(-c3ccccc3)cn2c1	85.5*	72.5*	/	/	105.4*
CCC(=O)Nc1ccc2c(c1)OC[C@H](C)N(C(=O)Cc1ccccn1)C[C@H](C)[C@H](OC)CN(C)C2=O	/	/	-7.4	-3.6	/
